Measured values from PMC10726135, “HNF4α isoforms regulate the circadian balance between carbohydrate and lipid metabolism in the liver”.
In all, about 18,000 sequences were measured (“log2 normalized intensity”: median about 0.39, highest 2% from about 6.6 on). For the sample, the highest values were picked, then their nearest neighbours and some sequences at random.

Molecular target: T1, HNF4alpha2 (COS-7 nuclear extract) (Homo sapiens, UniProt P41235 1-474)
T1 sequence: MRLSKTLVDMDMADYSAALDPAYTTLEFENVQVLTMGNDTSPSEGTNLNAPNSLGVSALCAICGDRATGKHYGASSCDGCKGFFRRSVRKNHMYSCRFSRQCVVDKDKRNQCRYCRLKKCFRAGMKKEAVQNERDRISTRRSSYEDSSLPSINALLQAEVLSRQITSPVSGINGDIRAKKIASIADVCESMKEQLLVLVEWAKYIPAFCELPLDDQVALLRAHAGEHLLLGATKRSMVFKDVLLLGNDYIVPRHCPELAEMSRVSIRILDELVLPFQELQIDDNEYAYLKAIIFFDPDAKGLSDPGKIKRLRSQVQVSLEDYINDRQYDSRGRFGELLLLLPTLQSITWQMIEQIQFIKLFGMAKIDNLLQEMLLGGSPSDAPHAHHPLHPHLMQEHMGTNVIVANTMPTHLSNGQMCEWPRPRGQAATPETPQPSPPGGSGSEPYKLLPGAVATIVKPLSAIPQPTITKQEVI
Test: protein-binding microarray; COS-7 nuclear extract on double-stranded Agilent 4x180k PBM; binding buffer, salt, pH and temperature not given in the material; high values mean tight binding
Settings: chain copies: 2; label: 3' end of strand 1 on the slide; dsDNA, one strand shown
In short: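 The binding signal is Agilent software's gProcessedSignal after background correction and normalization. Arrays were a custom Agilent SurePrint G3 4x180k design of double-stranded ~60-nt oligonucleotides with ~44,000 test sequences in quadruplicate, probed with nuclear extracts of COS-7 cells transiently expressing a human HNF4α isoform. Scans were made at 2-µm resolution on an Agilent G2565CA scanner.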

Sequence	binding signal
CTGTCGTCCCAGGGCAAAGGTCACCAGCTAGCCTAGGGAGATTAGAGTATCGGTCGA	6.66 log2 normalized intensity
GGTGAGGGTTACAGGTGGACAAACAGGCTGGCCTAGGGAGATTAGAGTATCGGTCGA	-0.829 log2 normalized intensity
CTCTTTGGTGCAAAGGTCAGGACAAGGCTCGCCTAGGGAGATTAGAGTATCGGTCGA	4.3 log2 normalized intensity
CAAACGAGACTTTGGACTTTGGACTTGGGAGCCTAGGGAGATTAGAGTATCGGTCGA	10.5 log2 normalized intensity
CTCTCCCTCCTCTCTGAGCAGTCAAACTGGGCCTAGGGAGATTAGAGTATCGGTCGA	1.96 log2 normalized intensity
GGATCGGAACCCCACCCCCACGCCCCCCAGGCCTAGGGAGATTAGAGTATCGGTCGA	7 log2 normalized intensity
TCTAAGACATAACACAGGTGACCTTTGCTCGCCTAGGGAGATTAGAGTATCGGTCGA	8.37 log2 normalized intensity
TCTGTGTGTATGTGTGTGTACACATTGATAGCCTAGGGAGATTAGAGTATCGGTCGA	2.42 log2 normalized intensity
GGACCTGAGGCTTTTGAGTCAATAATGGACGCCTAGGGAGATTAGAGTATCGGTCGA	1.21 log2 normalized intensity
GGCTGATGACCTTTGACTGAGATGGGAGCAGCCTAGGGAGATTAGAGTATCGGTCGA	4.03 log2 normalized intensity
CAACTGACATCTGGAAATGTTTGTAGGGACGCCTAGGGAGATTAGAGTATCGGTCGA	0.308 log2 normalized intensity
CTTGTCCTTGACCCTTCCTCCCATTTGCTGGCCTAGGGAGATTAGAGTATCGGTCGA	2.29 log2 normalized intensity
AGATAGTGACGGAGGTGACCTTTGGTTGTCGCCTAGGGAGATTAGAGTATCGGTCGA	5.52 log2 normalized intensity
ACACCGTATCATCAAACCTGTTATTTGCGCGCCTAGGGAGATTAGAGTATCGGTCGA	1.25 log2 normalized intensity
GCTATCTTATCTTTGACCTTACCAGCCCACGCCTAGGGAGATTAGAGTATCGGTCGA	2.3 log2 normalized intensity
CTGCAGATTGACTCAGGCATTCTGACCTTTGCCTAGGGAGATTAGAGTATCGGTCGA	6.93 log2 normalized intensity
TTCTGGTCAAAGGTCAATGAAGCTCTTGCTGCCTAGGGAGATTAGAGTATCGGTCGA	5.65 log2 normalized intensity
GAACAGGTCAAAGGTCAGTTTCTTTAAGACGCCTAGGGAGATTAGAGTATCGGTCGA	7.04 log2 normalized intensity
ACCCCACGGAGCTGCCTCACATGAGCTAGAGCCTAGGGAGATTAGAGTATCGGTCGA	-0.873 log2 normalized intensity
AGTATCATGTTGGCATTCCAGGATGAAGGAGCCTAGGGAGATTAGAGTATCGGTCGA	0.674 log2 normalized intensity
TTCTTTTTGAAGCAAAGCCTTTGAGCAGATGCCTAGGGAGATTAGAGTATCGGTCGA	0.819 log2 normalized intensity

Sequence	binding signal
AAACTTTAGTAGTCCAAAGCTCAGATTGCCGCCTAGGGAGATTAGAGTATCGGTCGA	0.566 log2 normalized intensity
TATAAAGGTCAACTGCCCTCTCAAATTACAGCCTAGGGAGATTAGAGTATCGGTCGA	1.51 log2 normalized intensity
CAGTGGTAACCACAGTACTGTCTTTTTGCCGCCTAGGGAGATTAGAGTATCGGTCGA	-0.854 log2 normalized intensity
TTGGCAGATTAGATATATCTGTACTCAAACGCCTAGGGAGATTAGAGTATCGGTCGA	1.27 log2 normalized intensity
ATCCTTACACAGCAGCTTTAGTCAGAGATTGCCTAGGGAGATTAGAGTATCGGTCGA	-0.896 log2 normalized intensity
GGAAACTCCATTTCCTTCTAGCTCCCCAATGCCTAGGGAGATTAGAGTATCGGTCGA	3.53 log2 normalized intensity
GATAAAGCAGGTTGTACCTTGACCCAAGAAGCCTAGGGAGATTAGAGTATCGGTCGA	4.88 log2 normalized intensity
TTTTCCTTGGCTGTGCTGCCCTTTGCCCTTGCCTAGGGAGATTAGAGTATCGGTCGA	7.6 log2 normalized intensity
CCTTTGGACTGTGACCCCACCTCTCAGACAGCCTAGGGAGATTAGAGTATCGGTCGA	4.83 log2 normalized intensity
TAGGTATGCCCCATGGTAAGAACTACAGTTGCCTAGGGAGATTAGAGTATCGGTCGA	0.881 log2 normalized intensity
CAAAGTCCGCTTGCCTGAGGGTCATGACTAGCCTAGGGAGATTAGAGTATCGGTCGA	2.26 log2 normalized intensity
GAATCTACAGAATTCTCATGGAGGACTTTGGCCTAGGGAGATTAGAGTATCGGTCGA	2.77 log2 normalized intensity
GCATTCCACCAAATCTTACCTAAGGAAGTTGCCTAGGGAGATTAGAGTATCGGTCGA	-0.954 log2 normalized intensity
TAAAACCATGCAAATTGCTGACTTTCTGTGGCCTAGGGAGATTAGAGTATCGGTCGA	-0.773 log2 normalized intensity
GGAGAGAGTTTGGCCCCAGTTCCCATGGACGCCTAGGGAGATTAGAGTATCGGTCGA	1.18 log2 normalized intensity
ACATTTTTATCCTTTTTTGAAGGTTAAAGTGCCTAGGGAGATTAGAGTATCGGTCGA	2.66 log2 normalized intensity
TAAGTTTAAGTCCAGAAAAGACCAAAAAGGGCCTAGGGAGATTAGAGTATCGGTCGA	0.39 log2 normalized intensity
CTATCTCAGATAGCTTTAGCCGGACTTTGTGCCTAGGGAGATTAGAGTATCGGTCGA	5.18 log2 normalized intensity
AGTCCAAAGGTCAGCCGGGGAAGGTGCAGGGCCTAGGGAGATTAGAGTATCGGTCGA	5 log2 normalized intensity
CCTTTCCCCGCCCCGCGTCCGTGCACCCTTGCCTAGGGAGATTAGAGTATCGGTCGA	4.42 log2 normalized intensity
ACTTTGGACTTGGGACTTTCGAGTTAATGCGCCTAGGGAGATTAGAGTATCGGTCGA	4.12 log2 normalized intensity
